Results on 40 compounds are retold here after PubChem BioAssay (NCATS).

Results filed as inconclusive are left out. Activity calls are given as the source filed them. Calls come from the whole dose curve; as a rule, active = well fitted curve in the direction sought with a large enough effect; inconclusive = small, poorly fitted or top-dose-only effect, or another doubt; inactive = no such curve, though single readings can be large or run the other way.

This assay is described as follows: Cytometric Cell-Based qHTS for Inhibitors of the mTORC1 Signaling Pathway in MEF (Tsc2-/-, p53-/-) Cells (AID 2660).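 Note: Tsc2 and p53 null MEFs carrying empty vector with compound for 24 h; percent of cells above a phospho-rpS6 to PI ratio cutoff in each well.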 The note with it: mTORC1 pathway cytometry; series mostly up to 38.3 µM. An excerpt: NIH Molecular Libraries Probe Production Centers Network [MLPCN]
NIH Chemical Genomics Center [NCGC]
Assay Submitter (PI): Blenis, John; Hoffman, Greg; Harvard University
NCGC Assay Overview: The mammalian target of rapamycin (mTOR) is an intracellular serine/threonine kinase Aberrant regulation of mTOR signaling plays a causative role in a number of human diseases, including cancer, benign tumors such as lymphangioleiomyomatosis (LAM) and Tuberous Sclerosis Complex (TSC), and metabolic diseases such as diabetes and obesity. This project aims to identify inhibitors of ribosomal protein S6 (rpS6) phosphorylation. The phosphorylation of rpS6 is a key event downstream of mTOR activation. The assay uses a phospho-specific antibody of phospho-rpS6 to detect inhibitors of mTOR activation. Mutations in the Tsc1 and Tsc2 genes are the underlying genetic lesions responsible for TSC, causing constitutive activation of the mTORC1 pathway and leading to profound effects on cell metabolism. Aberrant metabolism in cancer has recently received significant attention as a target to develop therapeutic agents in the treatment of cancer.1 As Tsc2-/- cells have lost the ability to respond to energy and growth factor deprivation, these cells are unable to properly down regulate cellular biosynthetic processes in response to metabolic stress, and are thus extremely sensitive to glucose deprivation-induced death.2 A central goal of this project is to explore the unique cell survival and metabolic properties of cells with Tsc1 or Tsc2 by screening for compounds that selectively target the Tsc2-/- MEFs by screening both Tsc2-/- and WT MEF cell lines. We hope to better understand these aspects of TSC physiology in order to exploit them for therapeutic benefit.
NCGC Acumen Assay Protocol Summary:
For quantitative high throughput analysis of mTORC1 signaling, we developed a cell-based assay for immuno-fluorescence based detection of rpS6 phosphorylation on the Acumen Explorer that will be used a platform for the primary small molecule screen. Mouse embryonic fibroblasts (MEFs) are cultured in 1536-well plates using DMEM + 10% FBS. Twenty-four hrs after plating, test compounds (solubilized in DMSO) are delivered and incubated with the cells for 24 hrs at 37 degree Celsius. Following the incubation, media with compound is aspirated and the cells are fixed in 4% paraformaldehyde (PFA) containing PBS + 0.2% TX-100. Next, PFA is aspirated, cells are washed two times with PBS plus 0.2% TX-100 and the cells are blocked for 1 hr at room temperature (blocking buffer: LiCOR Blocking Buffer plus 0.2% TX-100). This is followed by aspiration and staining with Alexa-488 conjugated-phospho-rpS6 Ser235/236 antibody for 2 hours at room temperature (Cell Signaling Technology # 4803, 1:50 dilution in blocking buffer). Cells are washed two times with PBS plus 0.2% TX-100, and stained with 10 uM propidium iodide (PI) for 20-25 minutes for cell number measurement (1:500 dilution of Hoescht staining is also added for IN Cell imaging). The plates are scanned on the Acumen Explorer laser scanning instrument (TTP Labtech) using the 488nm laser for simultaneous excitation of the Alexa-488 and PI. The fluorescence emission from the Alexa-488 conjugated rpS6 phospho-235/236 antibody staining is selected using a […] band pass filter. Fluorescence emission from the PI stain is selected using a 575-640 nm band pass filter. The normalized phospho-S6 staining is calculated as the ratio of the integrated Alexa 488 intensity divided by the integrated PI intensity for the single concentration rapamycin control (7.5 nM) and DMSO columns. […] Inhibition of the pathway is defined based on the normalized phospho-S6 intensity in rapamycin treated cells. […]
On to `Nc1ncnc2c1c(I)cn2[C@@H]1C[C@H](N)[C@@H](O)[C@H]1O`, for which the result was inactive.

Take `O=C(O)c1cc(=O)c2ccccc2[nH]1`: the compound was called inactive.

`O=C1C(SCCO)=C(SCCO)C(=O)c2ccccc21`: the compound was classed as inactive.

In the case of `CC(=O)N[C@H](C(=O)O)C(C)(C)SN=O`, the call was inactive.

In the case of `Cc1cc2c(cc1Cl)N(C(=O)Nc1ccc(Oc3cccnc3C)nc1)CC2`, the result was inactive.

For `Oc1ccc(C2CNCc3sccc32)cc1O` (stereo not given), the compound was classed as inactive.

On to `COc1cc2nc(N3CCN(C(=O)OCc4ccccc4)C(C(=O)NC(C)(C)C)C3)nc(N)c2cc1OC` (stereo not given), for which the call was inactive.

Take `CN1[C@@H](CC(=O)c2ccccc2)CCC[C@H]1C[C@H](O)c1ccccc1`: the call was inactive.

Regarding `COc1cccc(C(=O)NCCN2CCN(c3ccc(Cl)cc3)CC2)c1`, the result was inactive.

Consider `COc1ccc2c(c1)CCC1C2CC[C@@]2(C)C1CC[C@@H]2NCCCCCCN1C(=O)CCC1=O` (stereo not given in full), for which the compound was classed as inactive.

As to `CN(C)CCCO[C@@H]1[C@H]2OC(C)(C)O[C@H]2O[C@@H]1[C@H](O)CO`, the compound was classed as inactive.

`O=c1[nH]c2cc([N+](=O)[O-])c([N+](=O)[O-])cc2[nH]c1=O`: the outcome was inactive.

Regarding `CC(C)(C=O)Cc1cc(C(C)(C)C)c(O)c(C(C)(C)C)c1`, the compound was classed as inactive.

Take `CN1C2CC(OC(=O)[C@H](CO)c3ccccc3)CC1C1OC12` (stereo not given in full): the result was inactive.

On to `Oc1cc2c(cc1O)CN(C(=S)NCCc1ccc(Cl)cc1)CCC2`, for which the result was inactive.

As for `OC[C@H]1O[C@@H](n2cnc3c(NC4CCCCC4)ncnc32)[C@H](O)[C@@H]1O`, the compound was called inactive.

As for `Brc1c(Br)c(Br)c2n[nH]nc2c1Br`, the compound was called inactive.

As for `Cc1cc(NC(=O)Nc2ccc3c(ccn3C)c2)sn1`, the compound was classed as inactive.

In the case of `C=C[C@H]1CN2CC[C@@H]1C[C@@H]2[C@@H](O)c1ccnc2ccc(OC)cc12`, the compound was called inactive.

In the case of `Clc1ccc(N2CCN(Cc3c[nH]c4ncccc34)CC2)cc1`, the result was inactive.

`COc1ccccc1CNCCCCCCNCCCCCCCCNCCCCCCNCc1ccccc1OC`: the outcome was inactive.

In the case of `N#C/C(=C\c1ccc(O)c(O)c1)C(=O)NCCCc1ccccc1`, the result was inactive.

Take `CN1CCC[C@H]1c1cccnc1`: the compound was called inactive.

`Cc1cc(NC2CCCCC2)nc(-n2nc(C)cc2C)n1`: the compound was classed as inactive.

`NC[C@H]1O[C@@H](n2cnc3c(N)ncnc32)[C@H](O)[C@@H]1O`: the compound was classed as inactive.

Turning to `CCNC(=O)[C@H]1O[C@@H](n2cnc3c(N)nc(NCCc4ccc(CCC(=O)O)cc4)nc32)[C@H](O)[C@@H]1O`, the compound was classed as inactive.

Take `COc1ccccc1N1CCN(CCCCNS(=O)(=O)c2cccc3c(N(C)C)cccc23)CC1`: the result was inactive.

Take `COc1ccccc1N1CCN(CCN(C(=O)c2ccc(I)cc2)c2ccccn2)CC1`: the result was inactive.

Turning to `c1ccc(-c2ccccn2)nc1`, the call was inactive.

Take `CC(N)C(=O)OC(C)(C)Cc1ccc(Cl)cc1` (stereo not given): the call was inactive.

Take `O=C(O)c1cc([N+](=O)[O-])ccc1NCCCc1ccccc1`: the compound was called inactive.

In the case of `C=CC(C)=C[C@@]1(C)SC(=O)C(C)=C1O`, the call was inactive.

Regarding `CNc1ncnc2c1ncn2[C@@H]1O[C@H](CO)[C@@H](O)[C@H]1O`, the compound was classed as inactive.

For `CCN(CC)c1ncnc2c1ncn2[C@@H]1O[C@H](COP(=O)(O)OP(=O)(O)C(Br)(Br)P(=O)(O)O)[C@@H](O)[C@H]1O`, the call was inactive.

On to `CN(C)C(N)=NCCC[C@H](N)C(=O)O`, for which the outcome was inactive.

Take `O=S(=O)(c1cccc2c(I)cccc12)N1CCCNCC1`: the compound was classed as inactive.

In the case of `O=C1/C(=C/c2ccsc2)CC/C1=C\c1cccs1`, the compound was classed as inactive.

Regarding `CCCCCCCCCCCCCCCC(=O)NCC(COP(=O)([O-])OCC[N+](C)(C)C)OCC` (stereo not given), the outcome was inactive.

For `NC(N)=NC(=O)c1nc(Cl)c(N2CCCCCC2)nc1N`, the compound was called inactive.

With `N#C/C(=C\c1ccc(O)c(O)c1)C(=O)c1ccc(O)c(O)c1`, the compound was classed as inactive.
